Measured values reported in PubChem BioAssay (EPA / NIEHS).
Records with an inconclusive call do not appear. The source made the active and inactive calls. The calls were made as follows, unless noted: active = hit-call score of the fitted dose curve at least 0.9, where 1 is the maximum; inconclusive = response in the unintended direction; inactive = score below 0.9.

How the values were obtained:
[1] = biological target: human Ephrin type-B Receptor 2 (EphB2), EPHB2 (gene 2048) (UniProt P29323); test: NVS_ENZ_hEphB2: NovaScreen (NVS) Enzymatic Assay for human Ephrin type-B Receptor 2 (EphB2) (AID 2283156)
In short: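 Compounds were first tested in duplicate at 25 uM, with hits rerun singly in concentration series up to 50 uM. Enzyme activity on fluorescent substrate was read at 1 h by mobility-shift separation, scored as signal loss relative to DMSO.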

[2] = biological target: human Fibroblast Growth Factor Receptor 1 (FGFR1), FGFR1 (gene 2260) (UniProt P11362); test: NVS_ENZ_hFGFR1: NovaScreen (NVS) Enzymatic Assay for human Fibroblast Growth Factor Receptor 1 (FGFR1) (AID 2283159)
human Fibroblast Growth Factor Receptor 1 (FGFR1), FGFR1 (gene 2260), sequence (P11362 whole entry, looked up): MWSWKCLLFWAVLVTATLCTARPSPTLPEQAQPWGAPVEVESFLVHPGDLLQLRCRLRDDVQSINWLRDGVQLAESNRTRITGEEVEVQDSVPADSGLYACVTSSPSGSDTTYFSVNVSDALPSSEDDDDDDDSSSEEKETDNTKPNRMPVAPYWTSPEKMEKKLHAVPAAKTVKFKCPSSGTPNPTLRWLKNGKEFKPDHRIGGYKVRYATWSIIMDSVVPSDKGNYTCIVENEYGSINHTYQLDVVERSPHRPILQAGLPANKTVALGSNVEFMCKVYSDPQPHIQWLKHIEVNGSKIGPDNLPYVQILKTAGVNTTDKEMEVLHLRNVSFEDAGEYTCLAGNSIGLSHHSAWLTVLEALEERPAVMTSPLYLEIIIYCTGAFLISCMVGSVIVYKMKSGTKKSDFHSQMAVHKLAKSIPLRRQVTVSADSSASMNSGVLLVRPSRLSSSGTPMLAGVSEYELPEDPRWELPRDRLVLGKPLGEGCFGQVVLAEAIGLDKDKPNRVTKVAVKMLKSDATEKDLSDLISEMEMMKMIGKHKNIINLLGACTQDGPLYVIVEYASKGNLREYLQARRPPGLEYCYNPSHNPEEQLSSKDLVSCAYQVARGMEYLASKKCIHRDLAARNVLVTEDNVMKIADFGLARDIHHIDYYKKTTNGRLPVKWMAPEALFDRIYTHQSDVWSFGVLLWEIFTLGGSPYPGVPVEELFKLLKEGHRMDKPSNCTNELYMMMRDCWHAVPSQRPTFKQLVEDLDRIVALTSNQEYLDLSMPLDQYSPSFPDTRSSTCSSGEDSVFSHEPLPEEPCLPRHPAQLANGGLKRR
In short: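 Cell-free recombinant kinase with fluorescent substrate, product separated by electrophoretic mobility shift; read 1 hour after dosing, loss of signal relative to DMSO. Initial screen in duplicate at 25 uM, actives followed in concentration series.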

[3] = biological target: human Mitogen-Activated Protein Kinase 1 (MAPK 1), MAPK1 (gene 5594) (UniProt P28482); test: NVS_ENZ_hMAPK1: NovaScreen (NVS) Enzymatic Assay for human Mitogen-Activated Protein Kinase 1 (MAPK 1) (AID 2283175)
human Mitogen-Activated Protein Kinase 1 (MAPK 1), MAPK1 (gene 5594), sequence (P28482 whole entry, looked up): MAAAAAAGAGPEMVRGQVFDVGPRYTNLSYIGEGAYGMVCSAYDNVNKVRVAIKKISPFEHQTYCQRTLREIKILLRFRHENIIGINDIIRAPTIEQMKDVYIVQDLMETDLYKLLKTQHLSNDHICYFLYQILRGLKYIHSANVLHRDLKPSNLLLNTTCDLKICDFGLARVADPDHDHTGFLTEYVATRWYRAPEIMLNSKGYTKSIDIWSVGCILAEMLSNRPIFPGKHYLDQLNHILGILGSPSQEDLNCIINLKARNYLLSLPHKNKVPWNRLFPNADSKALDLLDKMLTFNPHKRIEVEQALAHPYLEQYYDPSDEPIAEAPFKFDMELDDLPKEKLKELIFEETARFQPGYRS
In short: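 Cell-free recombinant human MAPK1 enzymatic assay, fluorescence/electrophoretic mobility shift read at 1 h; loss of signal vs DMSO. Primary screen in duplicate at 25 uM; actives (e.g. ≥30% inhibition) run as concentration-response up to 50 uM.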

[4] = biological target: human p21 Activated Kinase 4 (PAK4), PAK4 (gene 10298) (UniProt O96013); test: NVS_ENZ_hPAK4: NovaScreen (NVS) Enzymatic Assay for human p21 Activated Kinase 4 (PAK4) (AID 2283189)
human p21 Activated Kinase 4 (PAK4), PAK4 (gene 10298), sequence (O96013 whole entry, looked up): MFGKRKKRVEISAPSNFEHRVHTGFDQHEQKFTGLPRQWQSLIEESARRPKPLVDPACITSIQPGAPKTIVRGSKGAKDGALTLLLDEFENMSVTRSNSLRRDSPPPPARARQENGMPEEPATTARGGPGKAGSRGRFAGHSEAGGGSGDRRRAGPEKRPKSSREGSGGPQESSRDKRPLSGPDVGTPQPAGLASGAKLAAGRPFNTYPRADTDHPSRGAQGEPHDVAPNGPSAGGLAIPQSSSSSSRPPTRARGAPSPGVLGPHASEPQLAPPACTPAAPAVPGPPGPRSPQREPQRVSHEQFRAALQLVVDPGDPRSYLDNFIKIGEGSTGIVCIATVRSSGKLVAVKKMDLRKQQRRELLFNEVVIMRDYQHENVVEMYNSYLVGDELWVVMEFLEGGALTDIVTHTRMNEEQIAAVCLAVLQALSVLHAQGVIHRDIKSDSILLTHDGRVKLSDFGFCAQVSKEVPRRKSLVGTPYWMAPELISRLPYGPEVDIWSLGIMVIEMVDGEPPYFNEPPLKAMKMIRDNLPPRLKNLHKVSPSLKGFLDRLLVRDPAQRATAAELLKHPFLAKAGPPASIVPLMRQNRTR
In short: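 Extracted PAK4 enzyme activity read by fluorescence with mobility-shift separation 1 h after chemical addition. Duplicate single-concentration screen at 25 uM, DMSO as negative control.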

[5] = biological target: human Phosphatase and Tensin Homolog (PTEN), PTEN (gene 5728) (UniProt P60484); test: NVS_ENZ_hPTEN: NovaScreen (NVS) Enzymatic Assay for human Phosphatase and Tensin Homolog (PTEN) (AID 2283203)
human Phosphatase and Tensin Homolog (PTEN), PTEN (gene 5728), sequence (P60484 whole entry, looked up): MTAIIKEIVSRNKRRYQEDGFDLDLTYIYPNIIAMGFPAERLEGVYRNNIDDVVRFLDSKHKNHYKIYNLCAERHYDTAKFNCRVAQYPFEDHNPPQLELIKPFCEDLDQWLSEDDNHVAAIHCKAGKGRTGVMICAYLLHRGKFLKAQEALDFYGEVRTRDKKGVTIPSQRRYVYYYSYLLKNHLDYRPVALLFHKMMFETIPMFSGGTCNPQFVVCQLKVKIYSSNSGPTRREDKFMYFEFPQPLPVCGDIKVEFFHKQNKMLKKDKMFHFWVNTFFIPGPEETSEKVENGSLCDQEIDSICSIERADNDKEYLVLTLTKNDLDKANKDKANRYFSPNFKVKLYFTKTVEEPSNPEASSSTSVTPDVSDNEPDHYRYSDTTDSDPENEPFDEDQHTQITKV
In short: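 Loss of fluorescent product signal after mobility-shift separation reports PTEN activity, recombinant human enzyme, 1 h after compound addition. Single 25 uM duplicate screen, then concentration-response on actives; DMSO baseline.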

[6] = tested on: rat Monoamine Oxidase, MAO-A, Peripheral (MAOAP), gene 29253; test: NVS_ENZ_rMAOAP: NovaScreen (NVS) Enzymatic Assay for rat Monoamine Oxidase, MAO-A, Peripheral (MAOAP) (AID 2283237)
In short: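 Scintillation counting tracked MAO-A activity in a cell-free rat liver mitochondrial membrane prep, read 1.17 hours after compound addition. Single-point duplicate testing at 25 uM preceded concentration-response follow-up; activity was fitted relative to DMSO.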

[7] = biological target: Protein deacetylase HDAC6 (Homo sapiens) (UniProt Q9UBN7); test: NVS_ENZ_hHDAC6: NovaScreen (NVS) Enzymatic Assay for human Histone Deacetylase 6 (HDAC6) (AID 2283164)
In short: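 Concentration-response runs up to 50 uM followed a duplicate 25 uM single-point screen. Deacetylase activity of recombinant human HDAC6 read by fluorescence after 1 h, with mobility-shift separation of substrate and product; DMSO as baseline.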

[8] = biological target: rat Corticotropin Releasing Factor Receptor (CRF), Crhr1 (gene 58959) (UniProt P35353); test: NVS_GPCR_rCRF: NovaScreen (NVS) G Protein-Coupled Receptor Assay for rat Corticotropin Releasing Factor Receptor (CRF) (AID 2283300)
In short: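 Single-concentration (25 uM, duplicate) radioligand binding on rat cortical membrane preparations, counted by scintillation after 2 h. Activity scored as signal loss relative to DMSO negative control.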

[9] = biological target: human Ephrin type-A Receptor 2 (EphA2), EPHA2 (gene 1969) (UniProt P29317); test: NVS_ENZ_hEphA2: NovaScreen (NVS) Enzymatic Assay for human Ephrin type-A Receptor 2 (EphA2) (AID 2283155)
human Ephrin type-A Receptor 2 (EphA2), EPHA2 (gene 1969), sequence (P29317 whole entry, looked up): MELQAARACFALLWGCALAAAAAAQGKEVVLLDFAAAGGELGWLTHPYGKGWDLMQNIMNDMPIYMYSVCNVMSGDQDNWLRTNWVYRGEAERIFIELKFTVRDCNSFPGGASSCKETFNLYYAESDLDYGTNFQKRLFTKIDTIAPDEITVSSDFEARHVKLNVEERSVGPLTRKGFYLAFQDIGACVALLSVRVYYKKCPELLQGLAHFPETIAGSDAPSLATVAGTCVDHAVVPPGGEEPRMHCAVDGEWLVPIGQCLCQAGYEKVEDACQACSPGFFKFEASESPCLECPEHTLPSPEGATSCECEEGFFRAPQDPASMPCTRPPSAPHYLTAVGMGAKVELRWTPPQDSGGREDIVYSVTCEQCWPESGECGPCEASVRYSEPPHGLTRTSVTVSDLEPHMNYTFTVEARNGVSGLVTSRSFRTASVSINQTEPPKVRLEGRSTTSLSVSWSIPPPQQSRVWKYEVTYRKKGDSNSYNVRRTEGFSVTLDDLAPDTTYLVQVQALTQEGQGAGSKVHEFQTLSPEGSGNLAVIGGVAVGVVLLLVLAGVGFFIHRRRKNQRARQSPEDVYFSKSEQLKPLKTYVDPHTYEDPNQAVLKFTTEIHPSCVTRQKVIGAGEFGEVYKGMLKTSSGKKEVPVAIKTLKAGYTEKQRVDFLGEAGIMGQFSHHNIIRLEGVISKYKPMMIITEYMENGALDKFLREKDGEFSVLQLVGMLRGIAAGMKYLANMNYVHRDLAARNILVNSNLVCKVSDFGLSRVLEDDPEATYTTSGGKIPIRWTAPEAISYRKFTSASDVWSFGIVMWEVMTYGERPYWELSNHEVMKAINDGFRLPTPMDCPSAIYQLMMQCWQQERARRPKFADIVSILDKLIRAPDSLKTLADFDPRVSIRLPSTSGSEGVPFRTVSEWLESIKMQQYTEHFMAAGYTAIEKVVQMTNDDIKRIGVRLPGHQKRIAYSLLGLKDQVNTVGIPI
In short: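 Enzyme activity of recombinant EphA2 read by fluorescence after mobility-shift separation, 1 h after dosing. Chemicals first tested at 25 uM (duplicate); those passing threshold run as concentration series, top 50 uM, single replicate, relative to DMSO.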

[10] = tested on: rat Monoamine Oxidase, MAO-A, Central (MAOAC), gene 29253; test: NVS_ENZ_rMAOAC: NovaScreen (NVS) Enzymatic Assay for rat Monoamine Oxidase, MAO-A, Central (MAOAC) (AID 2283243);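 also: potency refers to inhibition seen as signal drop below DMSO baseline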
In short: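 Scintillation read-out of MAO-A activity in rat brain lysate, 1.5 h post-dosing. Primary single-concentration screen: 25 uM, duplicate; actives re-tested in concentration series. DMSO = negative control/baseline.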

[11] = CCTE_Harrill_HTTr_Apoptosis_PRF_DMEM_12hr: (Pilot) CCTE's 12-hour Apoptosis Assessment for the High-Throughput Transcriptomics (HTTr) Platform, in MCF-7 cells cultured in phenol red-free DMEM + 10% charcoal-stripped fetal bovine serum, Harrill Lab (AID 2283985; active = hit-call score of the fitted dose curve at least 0.9, where 1 is the maximum; inactive = score below 0.9)
In short: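 Caspase-3/7 activity by CellEvent Green high content imaging after 12 h compound exposure (eight concentrations) in MCF-7 grown in phenol red-free DMEM plus 10% charcoal-stripped serum; DMSO as baseline.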

[12] = biological target: human Epidermal Growth Factor Receptor (EGFR), EGFR (gene 1956) (UniProt P00533); test: NVS_ENZ_hEGFR: NovaScreen (NVS) Enzymatic Assay for human Epidermal Growth Factor Receptor (EGFR) (AID 2283151)
In short: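 Cell-free kinase assay, fluorescence plus electrophoretic mobility shift separating substrate and product, read 1 hour after dosing; loss of signal vs DMSO. Duplicate screen at 25 uM, then concentration-response to 50 uM.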

[13] = biological target: human Protein Tyrosine Phosphatase Receptor Type C (PTPRC), PTPRC (gene 5788) (UniProt P08575); test: NVS_ENZ_hPTPRC: NovaScreen (NVS) Enzymatic Assay for human Protein Tyrosine Phosphatase Receptor Type C (PTPRC) (AID 2283212)
human Protein Tyrosine Phosphatase Receptor Type C (PTPRC), PTPRC (gene 5788), sequence (P08575 whole entry, looked up): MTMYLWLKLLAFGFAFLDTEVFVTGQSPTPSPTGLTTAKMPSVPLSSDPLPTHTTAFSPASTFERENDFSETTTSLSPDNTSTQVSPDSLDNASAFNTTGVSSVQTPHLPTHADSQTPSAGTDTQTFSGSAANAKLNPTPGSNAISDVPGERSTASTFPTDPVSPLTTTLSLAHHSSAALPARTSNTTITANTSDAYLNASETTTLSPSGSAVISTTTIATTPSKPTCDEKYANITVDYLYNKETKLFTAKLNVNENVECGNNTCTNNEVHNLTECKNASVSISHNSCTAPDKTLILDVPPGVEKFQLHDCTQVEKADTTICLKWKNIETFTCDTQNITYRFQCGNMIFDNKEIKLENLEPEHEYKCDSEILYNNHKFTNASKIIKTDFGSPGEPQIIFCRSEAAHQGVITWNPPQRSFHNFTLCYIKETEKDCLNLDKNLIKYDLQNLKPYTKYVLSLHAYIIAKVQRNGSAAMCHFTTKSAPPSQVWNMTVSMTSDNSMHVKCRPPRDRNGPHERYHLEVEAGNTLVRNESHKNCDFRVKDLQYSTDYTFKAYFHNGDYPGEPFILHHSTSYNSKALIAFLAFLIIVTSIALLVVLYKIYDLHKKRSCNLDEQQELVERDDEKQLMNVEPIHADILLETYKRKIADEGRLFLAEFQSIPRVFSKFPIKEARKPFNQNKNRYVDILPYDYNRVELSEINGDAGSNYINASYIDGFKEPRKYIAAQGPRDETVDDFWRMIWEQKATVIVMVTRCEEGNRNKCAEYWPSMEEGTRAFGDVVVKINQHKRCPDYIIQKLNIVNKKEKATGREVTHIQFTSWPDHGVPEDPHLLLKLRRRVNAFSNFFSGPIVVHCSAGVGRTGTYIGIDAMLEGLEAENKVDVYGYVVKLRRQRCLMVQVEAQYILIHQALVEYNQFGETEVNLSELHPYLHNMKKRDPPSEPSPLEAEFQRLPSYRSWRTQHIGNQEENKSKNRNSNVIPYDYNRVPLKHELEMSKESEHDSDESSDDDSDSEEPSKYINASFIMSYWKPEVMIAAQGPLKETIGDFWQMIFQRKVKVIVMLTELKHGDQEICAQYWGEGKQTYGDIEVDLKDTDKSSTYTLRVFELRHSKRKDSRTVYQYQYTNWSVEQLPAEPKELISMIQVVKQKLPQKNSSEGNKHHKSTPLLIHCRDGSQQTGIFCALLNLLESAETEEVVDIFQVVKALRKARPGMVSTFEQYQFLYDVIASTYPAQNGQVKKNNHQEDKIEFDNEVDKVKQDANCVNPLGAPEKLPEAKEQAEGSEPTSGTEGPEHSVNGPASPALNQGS
In short: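 Absorbance-based phosphatase activity of human PTPRC protein extracted from yeast was measured 1 h post-dosing. Compounds first tested at 25 uM in duplicate, then those passing threshold in singleton concentration series to 50 uM.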

[14] = biological target: human Raf-1 Proto-Oncogene, serine/threonine Kinase (RAF1), RAF1 (gene 5894) (UniProt P04049); test: NVS_ENZ_hRAF1: NovaScreen (NVS) Enzymatic Assay for human Raf-1 Proto-Oncogene, serine/threonine Kinase (RAF1) (AID 2283216)
In short: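 Single-point screening at 25 uM (duplicate), followed by singleton concentration-response to 50 uM maximum for chemicals exceeding threshold. Enzyme activity from fluorescent substrate-product mobility-shift separation after 1 h, relative to DMSO.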

[15] = ATG_M_32_XSP2: Attagene TRANS-FACTORIAL Multi-Species (XSP2) HepG2 Assay for M19 Transcription Factor (Internal Marker) (AID 2283826)
In short: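 Total RNA is taken from compound-treated HepG2 cells after 24 h and reverse-transcribed; reporter cDNA is PCR-amplified, end-labelled with 6-FAM, digested with HpaI for 2h at 37 C and sized by capillary electrophoresis. Activity is fitted in the positive direction against DMSO.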

[16] = biological target: human Tyrosine Protein Kinase Receptor Tie-2 (Tie2), TEK (gene 7010) (UniProt Q02763); test: NVS_ENZ_hTie2: NovaScreen (NVS) Enzymatic Assay for human Tyrosine Protein Kinase Receptor Tie-2 (Tie2) (AID 2283225)
In short: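 Substrate and product were separated by mobility shift and detected by fluorescence after a 1-hour reaction with recombinant Tie2. Chemicals passing a 25 uM single-point screen were titrated to a maximum of 50 uM. Results were normalized to DMSO baseline.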

[17] = biological target: rat Oxytocin Receptor (OXT), Oxtr (gene 25342) (UniProt P70536); test: NVS_GPCR_rOXT: NovaScreen (NVS) G Protein-Coupled Receptor Assay for rat Oxytocin Receptor (OXT) (AID 2283330)
In short: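 Binding to rat uterine membrane receptor was followed by scintillation counting of filter-trapped radioligand after 1 h. A 25 uM duplicate single-point screen preceded concentration series with a top of 50 uM. Signal loss was analysed relative to DMSO.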

[18] = biological target: human Matrix Metalloproteinase-1 (MMP1), MMP1 (gene 4312) (UniProt P03956); test: NVS_ENZ_hMMP1: NovaScreen (NVS) Enzymatic Assay for human Matrix Metalloproteinase-1 (MMP1) (AID 2283181)
human Matrix Metalloproteinase-1 (MMP1), MMP1 (gene 4312), sequence (P03956 whole entry, looked up): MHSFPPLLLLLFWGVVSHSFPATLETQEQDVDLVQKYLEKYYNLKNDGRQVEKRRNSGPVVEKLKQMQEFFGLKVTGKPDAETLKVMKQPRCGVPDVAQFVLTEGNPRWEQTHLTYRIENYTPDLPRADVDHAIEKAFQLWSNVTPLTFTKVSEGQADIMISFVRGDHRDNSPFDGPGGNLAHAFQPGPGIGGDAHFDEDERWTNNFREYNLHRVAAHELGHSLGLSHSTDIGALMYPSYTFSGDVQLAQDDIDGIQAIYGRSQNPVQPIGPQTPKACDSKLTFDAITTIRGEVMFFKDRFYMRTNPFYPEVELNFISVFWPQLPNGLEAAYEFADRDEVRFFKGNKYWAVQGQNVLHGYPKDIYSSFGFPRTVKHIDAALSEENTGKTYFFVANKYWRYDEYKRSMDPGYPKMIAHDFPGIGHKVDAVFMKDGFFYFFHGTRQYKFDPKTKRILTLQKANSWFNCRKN
In short: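 Cell-free fluorescent substrate assay of human MMP1, read after 1 h. A single 25 uM duplicate screen was followed by concentration series to a maximum of 50 uM for actives meeting threshold; inhibition analysed against DMSO baseline.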

[19] = biological target: Voltage-dependent N-type calcium channel subunit alpha-1B (Rattus norvegicus) (UniProt Q02294); test: NVS_IC_rCaChN: NovaScreen (NVS) Ion Channel Assay for rat Calcium Channel, Type N (CaChN) (AID 2283317)
[20] = biological target: human NIMA (Never In Mitosis Gene A)-Related Kinase 2 (NEK2), NEK2 (gene 4751) (UniProt P51955); test: NVS_ENZ_hNEK2: NovaScreen (NVS) Enzymatic Assay for human NIMA (Never In Mitosis Gene A)-Related Kinase 2 (NEK2) (AID 2283188)
In short: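 Compounds were first screened in duplicate at 25 uM, with actives followed up in concentration series. Recombinant NEK2 activity, cell-free, was read 1 h after dosing by fluorescence intensity after mobility-shift separation. Signal loss was scored against DMSO.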

[21] = biological target: rat Monoamine Oxidase, MAO-B, Peripheral (MAOBP), Maob (gene 25750) (UniProt P19643); test: NVS_ENZ_rMAOBP: NovaScreen (NVS) Enzymatic Assay for rat Monoamine Oxidase, MAO-B, Peripheral (MAOBP) (AID 2283242)

For `COCCO`, the outcome [1] was “inactive”, the outcome [2] was “inactive” and the outcome [3] was “inactive”. For the same compound, the outcome [4] was “inactive” and the outcome [5] was “inactive”.
With `CCCCCCCC=O` the outcome [2] was “inactive”, the outcome [3] was “inactive” and the outcome [6] was “inactive”.
For `CCCCCCC(=O)O`, the outcome [7] was “inactive”.
In the case of `C1CCC(SSC2CCCCC2)CC1`, the outcome [7] is reported as “inactive”, the outcome [5] is reported as “inactive” and the outcome [8] is reported as “inactive”.
With `CCCCc1oc2ccccc2c1C(=O)c1cc(I)c(OCCN(CC)CC)c(I)c1` the outcome [9] was “inactive”, the outcome [4] was “inactive” and the AC50 [10] was 18.9 µM (active). For the same compound, the outcome [11] was “inactive”.
For `Cc1ccc(C(C)(C)C)c(O)c1`, the outcome [9] was “inactive”.
With `COC(=O)[C@H]1[C@H]2C[C@@H]3c4[nH]c5cc(OC)ccc5c4CCN3C[C@H]2C[C@@H](OC(=O)c2cc(OC)c(OC)c(OC)c2)[C@@H]1OC` the outcome [12] was “inactive” and the AC50 [13] was 21.1 µM (active).
For `Clc1nc(Cl)c(Cl)c(Cl)c1Cl`, the outcome [9] was “inactive”, the outcome [1] was “inactive” and the outcome [14] was “inactive”. The outcome [15] was “inactive”.
With `CC[C@H](C)C(=O)O[C@H]1C[C@H](O)C=C2C=C[C@H](C)[C@H](CC[C@@H](O)C[C@@H](O)CC(=O)O)[C@H]21` the outcome [9] was “inactive”, the outcome [4] was “inactive” and the outcome [5] was “inactive”. The outcome [16] was “inactive”, the outcome [6] was “inactive” and the outcome [17] was “inactive”.
With `O=C(O)[C@H](O)[C@@H](O)C(=O)O` the outcome [4] was “inactive”.
With `O=P(OC(CCl)CCl)(OC(CCl)CCl)OC(CCl)CCl` the outcome [18] was “inactive” and the outcome [15] was “inactive”.
For `CC/C(=C\C(=N/O)C(N)=O)C(C)[N+](=O)[O-]` (stereo not given), the outcome [4] was “inactive” and the outcome [19] was “inactive”.
In the case of `C=C(C)CCCC`, the outcome [5] is reported as “inactive”.
With `CCOC(=O)[C@H](C)O` the outcome [5] was “inactive”.
With `CCCCC=O` the outcome [20] was “inactive”.
With `O=CCCCC=O` the outcome [20] was “inactive”.
In the case of `COC(=O)c1ccccc1O`, the outcome [18] is reported as “inactive”.
With `C#C[C@]1(O)CC[C@H]2[C@@H]3CCC4=Cc5oncc5C[C@]4(C)[C@H]3CC[C@@]21C` the AC50 [5] was 25 µM (active).
In the case of `NC(=O)N1C(=O)C(C(=O)c2cc(Cl)cs2)c2cc(F)c(Cl)cc21` (stereo not given), the outcome [4] is reported as “inactive”, the AC50 [5] is reported as 25 µM (active) and the outcome [13] is reported as “inactive”.
In the case of `O=[N+]([O-])c1ccc(O)cc1`, the AC50 [18] is reported as 16.9 µM (active), the AC50 [6] is reported as 19.2 µM (active) and the AC50 [21] is reported as 39.1 µM (active). The AC50 [10] was 16.6 µM (active).
For `Cc1ccc([N+](=O)[O-])cc1N`, the outcome [18] was “inactive”.
For `Cc1cc(Cc2ccc(N)c(C)c2)ccc1N`, the outcome [4] was “inactive”.
In the case of `O=[Si]=O`, the outcome [4] is reported as “inactive”.
With `O=C(N[C@@H](Cc1ccccc1)[C@@H](O)C(=O)N1C[C@@H](O)[C@@H](O)C1)c1cc2cc(Cl)ccc2[nH]1` the outcome [18] was “inactive”.
In the case of `CCCOc1ccc(S(=O)(=O)N2CCN(CC)CC2)cc1-c1nc2c(CC)n(Cc3ccccn3)nc2c(=O)[nH]1`, the outcome [3] is reported as “inactive” and the outcome [19] is reported as “inactive”.
With `C[C@]12C[C@H](O)[C@H]3[C@@H](CCC4=CC(=O)CC[C@@]43C)[C@@H]1CC[C@@H]2C(=O)CO` the outcome [4] was “inactive” and the outcome [13] was “inactive”.
